Bioassay records: PubChem, National Center for Advancing Translational Sciences (NCATS)
Sampled rows, rich in hits. Any-hit rate of the full collection: about 0.8%.
APE1 inh: qHTS Assay for Inhibitors of the Human Apurinic/apyrimidinic Endonuclease 1 (APE1) | Potency, µM (highest dose often 65.8 µM), for the others: at the highest dose activity change, negative = inhibition, usual class: inhibitors | DNA repair nuclease/redox regulator APEX1 (Homo sapiens), P27695 | hit rate 0.35% among 350,000 | recombinant APE1, TAMRA/BHQ-2 abasic DNA cleavage fluorescence | AID 2517, 2012;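 further: potency means the concentration at half of the fitted maximal effect; plate controls were vehicle for no effect and reference inhibitor for full effect; nearly all actives have a fitted effect of over 55% in size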
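Kinetic fluorescence read (525 ex/598 em nm, three reads 60 s apart) of AP-site incision; signal = third minus first read. Enzyme 0.75 nM, dual-labelled THF duplex 50 nM, compound preincubation 15 min RT.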
FEN1 inh: qHTS Assay for the Inhibitors of Human Flap endonuclease 1 (FEN1) | P39748 | Recombinant FEN1 flap cleavage, fluorescence, 15 min | Potency, µM (series often up to 114 µM), inactives show at the highest dose activity change, negative = inhibition, actives largely listed as inhibitors | hit rate 0.35% among 390,000; further: potency means the concentration at half of the fitted maximal effect; nearly all actives have a fitted effect of over 65% in size
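In this screen, 50 nM flap DNA substrate was added to 10 nM FEN1 pretreated with compound for 15 min at room temperature; cleavage was followed with reads at 0 and 15 min, and Hill fitting gave concentration–response parameters.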
PI4K2A inh: qHTS for small molecular inhibitors of PI4K2A. purified PI4K2A, ADP-Glo luminescence, 1 h; stronger effect = lower value. activity change, negative = inhibition, % at 76.9 µM. hit rate 0.13% among 420,000; in the data active means activity change below about -50%; inconclusive means mostly about -30% to -49%;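 further: -100% = wells without enzyme as full effect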
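ADP-Glo luminescence measured ADP generated by PI4K2A enzyme (4 ug/mL before mixing) with 1.2 mM PI substrate (pre-mix) and 300 microM ATP (pre-mix). Tris pH7.5 buffer with MgCl2, Triton X-100; 1 h reaction at ambient temperature.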
Tb PGK inh: qHTS Assay to Find Inhibitors of Phosphoglycerate Kinase; AID 602233, 2012; Potency, µM (doses to about 57.5 µM), for the others: at the top dose activity change, negative = inhibition, actives largely listed as inhibitors; hit rate 0.043% among 380,000; PGK/GAPDH coupled, Kinase-Glo luminescence, 60 min; Phosphoglycerate kinase, glycosomal (Trypanosoma brucei brucei), P07378; further: potency means the concentration at half of the fitted maximal effect; nearly all actives have a fitted effect of over 60% in size
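Luminescent ATP detection (Kinase-Glo Plus) follows a 60-minute room-temperature incubation, with wells lacking PGK as controls. Buffer: 100 mM TEA (pH 7.6), 5 mM MgCl2, 0.01% Tween-20. Coupling enzyme GAPDH (100 nM final) supplies unstable 1,3-BPG in-well.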
TDP1 block: qHTS Assay for Inhibitors of Tyrosyl-DNA Phosphodiesterase (TDP1); Tyrosyl-DNA phosphodiesterase 1 (Homo sapiens), Q9NUW8; recombinant TDP1, AlphaScreen DNA substrate cleavage; Potency, µM (doses to about 130 µM), inactives show at the top dose activity change, negative = inhibition, actives largely listed as inhibitors; hit rate 0.28% among 350,000; AID 485290, 2010; further: potency means the concentration at half of the fitted maximal effect; nearly all actives have a fitted effect of over 40% in size
Target sequence (Q9NUW8 whole entry, looked up): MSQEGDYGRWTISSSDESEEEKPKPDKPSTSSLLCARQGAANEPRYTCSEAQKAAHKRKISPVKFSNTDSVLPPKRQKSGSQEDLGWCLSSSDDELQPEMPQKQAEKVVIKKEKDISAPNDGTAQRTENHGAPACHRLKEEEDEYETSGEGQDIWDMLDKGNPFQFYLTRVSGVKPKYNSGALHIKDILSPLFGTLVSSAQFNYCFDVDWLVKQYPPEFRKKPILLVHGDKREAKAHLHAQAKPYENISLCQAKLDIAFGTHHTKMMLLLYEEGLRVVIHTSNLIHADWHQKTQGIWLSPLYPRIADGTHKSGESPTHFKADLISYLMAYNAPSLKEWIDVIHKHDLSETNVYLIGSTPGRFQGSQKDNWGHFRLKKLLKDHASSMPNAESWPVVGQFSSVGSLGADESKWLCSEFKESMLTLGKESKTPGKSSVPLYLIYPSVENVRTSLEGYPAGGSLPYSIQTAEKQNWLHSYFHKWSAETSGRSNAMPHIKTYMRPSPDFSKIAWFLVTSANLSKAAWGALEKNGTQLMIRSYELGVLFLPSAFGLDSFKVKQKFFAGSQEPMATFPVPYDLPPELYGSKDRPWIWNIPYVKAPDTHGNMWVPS
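AlphaScreen read-out: signal falls as enzyme removes the 3' tyrosine-FITC from a 5'-biotinylated DNA oligo (15 nM, 5 min, RT). Enzyme was E. coli-made recombinant Tdp1 at 1 nM, exposed to compound for 15 min beforehand; beads 10 ug/ml, 10 min.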
Tb PFK block: qHTS Assay to Find Inhibitors of T. brucei phosphofructokinase; hit rate 0.17% among 330,000; ATP-dependent 6-phosphofructokinase (Trypanosoma brucei brucei), O15648; Potency, µM (titrated, usually from 57.5 µM), inactives show at the highest dose activity, negative = inhibition, hits mostly inhibitors; T. brucei PFK, ADP-Glo luminescence; AID 485367, 2010;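 further: potency means the concentration at half of the fitted maximal effect; 0% = uninhibited 1x PFK enzyme wells and -100% = no-enzyme wells; nearly all actives have a fitted effect of over 60% in size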
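Luminescent ADP detection (ADP-Glo, two-step: ATP depletion then ADP-to-ATP conversion for luciferase) reported PFK activity after 45 min room-temperature reaction of 1.25 nM enzyme with 0.5 mM F6P and 0.1 mM ATP at pH 8.0.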
* marks the source's active call; other numbers are inactive results; i = inactive; ? = inconclusive; / = no result shown; [ ] = another dose, or the depositor's remark. Unless noted, the call rests on the fitted dose curve; in most records, active means well fitted curve in the direction sought with a large enough effect; inconclusive means small, poorly fitted or top-dose-only effect, or another doubt; inactive means no such curve, though single readings can be large; an effect the other way counts as inactive or inconclusive. Unless noted, on the % scale 0 is the no-effect control and ±100 the full control effect.

SMILES	APE1 inh	FEN1 inh	PI4K2A inh	Tb PGK inh	TDP1 block	Tb PFK block
Cc1ccc(C(=O)OCc2nc3ccsc3c(=O)[nH]2)o1	-2.4%	3.9%	3.2	-9.8%	/	0.0%
Cc1ccc2oc(=O)c3cc(C(=O)NCCN4CCN(C)CC4)sc3c2c1	5.4%	3.8%	-1.6	6.1%	2.2%	-3.2%
Cc1[nH]c2c(ccc3cccnc32)c1C	-10.2%	-0.1%	5.7	-7.5%	7.0%	-1.1%
O=C1CCc2cc(S(=O)(=O)Nc3cccc(C(F)(F)F)c3)ccc2N1	/	/	/	/	1.4%	/
COc1c(-c2coc3cc4c(cc3c2=O)CC(OC(C)=O)C(C)(C)O4)ccc2c1C=CC(C)(C)O2 (configuration not stated)	22.4µM*	/	/	/	10.5%[56.1 µM]	/
CS(=O)(=O)N1CCN(/[N+]([O-])=N/Oc2ccc([N+](=O)[O-])cc2[N+](=O)[O-])CC1	/	4.2%	/	/	/	/
CCNC(=O)COC(=O)c1cc(-c2ccco2)nc2ccccc12	25.1µM*	?	-9.5	-22.6%	?	-21.1%
O=C(O)c1cc(-c2ccco2)nc2ccccc12	25.1µM*	39.8µM*	-11.4	?	/	1.2%
CCOC(=O)NC1(NCC(C)C)Oc2ccccc2O1	?	-10.8%	1.2	1.8%	?	-6.5%
O=C1CCCC2=C1C(c1ccc(O)c(O)c1)c1c(ccc3ncccc13)N2 (configuration not stated)	10µM*	?	-5.0	?	/	-22.8%
Cc1cccc(-n2c(-c3ccncc3)n[nH]c2=S)c1C	20.4%	16.8%	-2.3	-7.7%	17.8µM*	0.2%
COc1ccc(Cc2nnc(NCCO)[nH]c2=O)cc1	1.5%	-5.6%	1.8	-4.6%	0.8%	0.0%
CCN1/C(=C/C=C/c2sc3ccccc3[n+]2CC)Sc2ccccc21	23.8µM*	2.6%	?	?	/	0.4%
O=C(c1ccc2c3n(nc2c1)-c1ccccc1CO3)N1CCOCC1	1.2%	-2.5%	-55.1*	?	1.2%	-20.9%
Cc1ccc2ccc(Cl)cc2n1	/	/	-3.4	/	/	/
O=C1c2ccccc2C(=O)N1OS(=O)(=O)c1ccccc1	-0.1%	/	/	/	2.6%	1.8%
O=C(NCCN1CCC(Cc2ccccc2)CC1)C1CCCN(S(=O)(=O)c2ccccc2[N+](=O)[O-])C1 (configuration not stated)	/	/	-2.7	/	/	/
N#Cc1c(N)sc(=S)c2c1CCCCC2	?	?	?	-2.5%	10µM*	?
O=C(c1cc2ncc(Br)cn2n1)N1CCOCC1	5.9%	1.7%	2.5	-9.0%	-2.0%	?
C[n+]1ccnc2ccccc21	/	9.9%	/	/	/	/
C[n+]1c(/C=C/c2ccnc3ccccc23)cc(/C=C/c2ccnc3ccccc23)c2ccccc21	/	10µM*	/	/	/	/
O=C(N/N=C/c1ccc(F)cc1)c1cc(-c2ccco2)nc2ccccc12	4.47µM*	79.4µM*	?	?	/	-5.2%
Nc1[nH]n2c(=O)cc(-c3ccccc3)nc2c1N=Nc1ccc(S(N)(=O)=O)cc1	8.91µM*	-25.3%	1.1	2.5%	6.0%	-1.1%
O=C(N/N=C\c1ccc2c(c1)OCO2)c1cncc(Br)c1	-7.7%	-17.8%	0.9	-3.0%	50.1µM*	-15.6%
Cc1ccc(-c2cc(C(=O)NCc3ccco3)c3ccccc3n2)o1	31.6µM*	-3.9%	-19.5	?	/	?
SMILES	APE1 inh	FEN1 inh	PI4K2A inh	Tb PGK inh	TDP1 block	Tb PFK block
O=C(c1ccc(N2C(=O)C3C4CC(C(Br)C4Br)C3C2=O)cc1)N1CCCCC1 (configuration not stated)	?	0.6%	-1.8	4.6%	31.6µM*	-3.4%
O=C(c1ccc(N2C(=O)C3CCCCC3C2=O)cc1)N1CCCCC1 (configuration not stated)	1.6%	4.8%	-0.2	-1.8%	5.6%	-0.7%
CC(C)(C)n1ncc2c(=O)n(Cc3ccc(C#N)cc3F)cnc21	-2.0%	-4.3%	/	/	/	/
CC(=O)O[C@@H]1C(=O)O[C@@H]2[C@H]1OC(=O)[C@@H]2OC(C)=O	/	/	-1.7	/	/	/
COc1cc(/C=C2\SC(=Nc3ccccc3)NC2=O)cc(Cl)c1O	-10.0%	?	0.5	-1.1%	/	8.0%
O=C(N/N=C/c1ccccc1F)c1cc2c(ccc3ccccc32)o1	9.3%	8.2%	-14.1	-13.1%	8.91µM*	-12.3%
C=N[C@@H](C(=O)N[C@@H]1C(=O)N2[C@@H]1SC(C)(C)[C@@H]2C(=O)O)c1ccccc1	-0.7%	/	/	/	/	/
N#CCC(=O)Nc1ccc(C(=O)OCC(=O)N2CCN(C(=O)c3ccco3)CC2)cc1	?	-21.2%	-10.2	5.1%	44.7µM*	?
Cc1c(N2C(=O)c3ccc4c5c(ccc(c35)C2=O)CC4)c(=O)n(-c2ccccc2)n1C	?	50.1µM*	-27.4	?	17.8µM*	?
C#CCOCCOCCOCCNc1nc(N2CCN(C(=O)CCCCCCCCCCNC(=O)[C@H](CCCCN)n3cc(C[C@@H](C)CC)nn3)CC2)nc(N2CCN(C(=O)CCCCCCCCCCNC(=O)[C@H](CCCCN)n3cc(C[C@@H](C)CC)nn3)CC2)n1	/	22.4µM*	-3.4	-1.2%	/	/
N#CN1CCC(NC(=O)c2cccc(C(F)(F)F)c2)CC1	/	/	/	/	0.2%	/
O=C(CN1C(=O)S/C(=C\c2ccc(O)c([N+](=O)[O-])c2)C1=O)Nc1ccc(N2CCOCC2)cc1	?	14.7%	2.6	1.5%	44.7µM*	-12.0%
CN(C)c1ccc(C=c2c3ccccc3n3c2c2ccccc2[n+]3C)cc1	/	31.6µM*	-25.9	-13.5%	/	/
Cc1ccc(NS(=O)(=O)c2cc3c(cc2Cl)CCC(=O)N3)cc1Cl	/	/	/	/	0.9%	/
Cc1ccc2[nH]cc(C(O)c3c[nH]c4ccc(C)cc34)c2c1	/	-14.3%	/	/	/	/
c1nc(NCc2ccoc2)c2cc(-c3ccc4c(c3)OCO4)ccc2n1	/	/	/	/	4.3%	/
Cc1ccc2nc(/C=C/c3ccc(N(C)C)cc3)ccc2c1	/	9.7%	/	/	/	/
O=C(Nc1cc2c(oc1=O)CCCC2=O)c1ccc(Cl)cc1	?	56.2µM*	-18.6	?	12.6µM*	-26.9%
